Assay outcomes deposited in PubChem by The Scripps Research Institute Molecular Screening Center.
MITF inh: MITF inhibitors, primary screen, biochemical, AlphaScreen, human; Microphthalmia-associated transcription factor (Homo sapiens), O75030; AlphaScreen MITF homodimerization, bead proximity signal; inhibition, % at 2.6 µM; 650,000 tested, 0.91% active; AID 1259374, 2018; in the data active = inhibition above about 50%
GPR151 ag: activators of human GPR151, primary screen, cell-based, PathHunter beta-arrestin, luminescence; G-protein coupled receptor 151 (Homo sapiens), Q8TDV0; PathHunter beta-arrestin GPR151 cells; activation, % at 11.2 µM; 650,000 tested, 1% active; AID 1508602, 2020; in the data active = activation above about 4.9%
TEAD-YAP inh: TEAD-YAP interaction inhibition, primary screen, TEAD-YAP interaction inhibitor project, luminescence, HEK-TIYL cells; 640,000 tested, 1.4% active; inhibition, % at 9.12 µM; TEAD-Gal4/YAP UAS-luciferase luminescence; in the data active = inhibition above about 32%
FBW7 activator: FBW7 E3 ligase activators, primary screen, biochemical, AlphaScreen, human | F-box/WD repeat-containing protein 7 (Homo sapiens), Q969H0 | AlphaScreen FBW7–phospho-cyclin E peptide binding, activator screen | normalized activity (activation), % at 26.1 µM | 650,000 tested, 0.13% active; in the data active = normalized activity above about 1.9%;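 also: purified mutant Fbw7 with reduced substrate affinity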
Target sequence (Q969H0 whole entry, looked up): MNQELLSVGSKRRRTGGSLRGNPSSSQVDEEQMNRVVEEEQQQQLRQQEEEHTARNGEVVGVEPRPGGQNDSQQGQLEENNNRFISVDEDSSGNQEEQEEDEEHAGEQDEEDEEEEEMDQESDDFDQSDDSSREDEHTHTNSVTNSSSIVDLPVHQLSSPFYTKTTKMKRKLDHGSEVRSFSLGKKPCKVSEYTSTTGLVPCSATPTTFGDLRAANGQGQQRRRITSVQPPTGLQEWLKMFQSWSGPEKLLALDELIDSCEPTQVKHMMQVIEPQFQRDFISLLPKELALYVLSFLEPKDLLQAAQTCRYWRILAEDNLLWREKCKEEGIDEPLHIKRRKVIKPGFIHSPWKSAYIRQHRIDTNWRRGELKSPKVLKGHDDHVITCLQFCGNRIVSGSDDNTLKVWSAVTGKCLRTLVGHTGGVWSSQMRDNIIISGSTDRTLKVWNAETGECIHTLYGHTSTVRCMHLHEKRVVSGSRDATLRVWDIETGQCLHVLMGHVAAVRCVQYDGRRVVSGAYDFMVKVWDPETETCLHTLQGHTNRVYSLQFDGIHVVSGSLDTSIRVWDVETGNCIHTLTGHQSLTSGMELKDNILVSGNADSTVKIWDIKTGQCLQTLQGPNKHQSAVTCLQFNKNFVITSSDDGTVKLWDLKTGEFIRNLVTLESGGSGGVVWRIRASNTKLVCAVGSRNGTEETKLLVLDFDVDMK
MITF confirm: MITF inhibitors, retest of hits, confirmation, biochemical, AlphaScreen, triplicate; AlphaScreen MITF homodimerization, biotin/His-MITF beads; shares compounds with MITF inh; inhibition, % at 2.6 µM; 4,700 tested, 16% active;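 active = inhibition above a cutoff derived from the DMSO control wells, cut at about 28% in these data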;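 also: inhibitors lower the bead chemiluminescence by keeping MITF from dimerizing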
AlphaScreen DR: AlphaScreen optical interference compounds, dose response, counter-screen, biochemical, HTS; shares compounds with MITF inh; AlphaScreen optical interference counterscreen, cell-free; IC50, µM; 480 tested, 6% active; AID 1259373, 2018; call rule not given here
AlphaScreen intf2: AlphaScreen optical interference compounds, counter-screen for MITF inhibitor project, biochemical, triplicate. shares compounds with MITF inh. LysRS AlphaScreen counterscreen, signal interference. inhibition, % at 2.6 µM. 4,700 tested, 7.6% active;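 active = inhibition above a cutoff derived from the DMSO control wells, cut at about 30% in these data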
Large screens that a line does not name were inactive (follow-up assays come after a bar, where shown); ! = a repeat was not active. Rows were chosen to be rich in hits. Some 3.4% of all compounds tested hit in one or more screens of this group.

CCC(=O)N1CCN(c2ccc(Nc3cccc(C)n3)nn2)CC1	none
COc1ccc(C(=O)Nc2cc(C(=O)N(C)Cc3ccccc3)ccc2N2CC3CC(C2)c2cccc(=O)n2C3)cc1 (stereo unspecified)	MITF inh 87 | MITF confirm inactive | AlphaScreen intf2 inactive
O=C(/C=C/c1ccco1)Nc1nnc(-c2ccco2)s1	MITF inh 52 | MITF confirm 57 | AlphaScreen DR inactive | AlphaScreen intf2 inactive
CC(C)CNC(=O)c1cc([N+](=O)[O-])cc([N+](=O)[O-])c1	none
O=C(CCC(=O)OCC(=O)c1ccc(Cl)c(Cl)c1)Nc1ccc(F)cc1	none
CC(=O)N1CCN(CC(=O)N2CCc3ccccc3C2)CC1	MITF inh 83 | MITF confirm inactive | AlphaScreen intf2 inactive
Fc1ccc(CN2CCN(Cc3ccccn3)CC2)cc1	MITF inh 70 | MITF confirm inactive | AlphaScreen intf2 inactive
CCOC(=O)C1CCCN(Cc2cccc(Br)c2)C1 (stereo unspecified)	MITF inh 53 | MITF confirm 35 | AlphaScreen DR inactive | AlphaScreen intf2 inactive
CC(C)(c1ccccc1)c1ccc(OCC(O)CNC2CCS(=O)(=O)C2)cc1 (stereo unspecified)	MITF inh 77 | MITF confirm inactive | AlphaScreen intf2 inactive
Cc1ccc(-c2nnc(Nc3ccc(Cl)c(Cl)c3)c3ccccc23)cc1S(=O)(=O)NCCO	MITF inh 89 | MITF confirm inactive | AlphaScreen intf2 inactive
Cc1cc(NC(=O)c2ccc3c(c2)OCCO3)n(-c2nc3ccc(F)cc3s2)n1	none
Cc1cc(OCCOCCN2CCNCC2)ccc1Cl	MITF inh 68.3 | MITF confirm 74.1 | AlphaScreen DR inactive | AlphaScreen intf2 inactive
CCOc1ccc(CN2CCC(C(=O)NCc3ccc(C)cc3)CC2)cc1	MITF inh 54 | MITF confirm inactive | AlphaScreen intf2 inactive
Cc1cc(C)nc(SCc2nnc(SCC(=O)Nc3nccs3)o2)n1	MITF inh 72.4 | MITF confirm 77.0 | AlphaScreen intf2 30.8
C/C(CC(=O)Nc1ccc2c(c1)OCCO2)=N\NC(=O)c1cc(Cl)ccc1O	none
Cc1ccc(NCC(=O)n2nc(C)cc2C)c(C)c1	none
COc1ccc(NC2=C(Cl)C(=O)N(Cc3ccccc3)C2=O)cc1	none
COc1cc(N)c(Cl)cc1C(=O)OCC(=O)NC1CCCCCC1	none
COc1ccccc1CN1CCN(C(=O)c2cccc(F)c2)CC1	none
Cc1ccnc(N2C3CCC2CC(O)(c2ccccc2)C3)n1 (stereo unspecified)	MITF inh 53 | MITF confirm inactive | AlphaScreen intf2 inactive
c1ccc2[nH]c(CNc3nc(-c4ccc(N5CCOCC5)nc4)nc4c3ncn4-c3ccsc3)nc2c1	TEAD-YAP inh 82, FBW7 activator 23
O=C(c1ccc([N+](=O)[O-])cc1)N1CCN(Cc2cccnc2)CC1	MITF inh 74 | MITF confirm inactive | AlphaScreen intf2 inactive
CCS(=O)(=O)N1CCN(Cc2cccc(Cl)c2)CC1	MITF inh 59.0 | MITF confirm inactive | AlphaScreen intf2 inactive
Cc1cc(OCCCN2CCCCCC2)ccc1[N+](=O)[O-]	none
O=C(c1ccc(S(=O)(=O)c2ccc(Br)cc2)c([N+](=O)[O-])c1)N1CCN(c2ccc(F)cc2)CC1	none
O=C(CN1CCN(C/C=C/c2ccccc2)CC1)N1CCCc2ccccc21	MITF inh 85 | MITF confirm inactive | AlphaScreen intf2 inactive
Cc1ccccc1OCC(=O)Nc1ccc(Cl)cc1	none
COc1cc(OC)c(CN2CCCC(CO)C2)cc1Br (stereo unspecified)	MITF inh 54.7 | MITF confirm inactive | AlphaScreen intf2 inactive
COc1ccc(N=C(C)C2=C(O)c3ccccc3C2=O)c(OC)c1	none
NC(=O)/C(=C\c1cccc([N+](=O)[O-])c1)NC(=O)c1ccc(Br)cc1	MITF inh 53 | MITF confirm 32 | AlphaScreen DR inactive | AlphaScreen intf2 inactive
Cc1ccc(/C=N/NC(=O)c2cc(-c3ccccc3)n[nH]2)cc1	none
CC(/C=N\NC(=O)c1ccc([N+](=O)[O-])cc1)=C\c1ccccc1	none
O=C(Nc1ccc(Br)cc1C(=O)c1ccccc1)c1ccc(Nc2nc(-c3ccccc3)c3cc(Cl)ccc3n2)cc1	none
N#CC1=C(N)Oc2n[nH]c(-c3ccccn3)c2C1c1ccc([N+](=O)[O-])s1 (stereo unspecified)	MITF inh 107 | MITF confirm 117 | AlphaScreen intf2 100
Cc1cc(C)cc(NCc2ccc3c(c2)OCO3)c1	MITF inh 67 | MITF confirm inactive | AlphaScreen intf2 inactive
CCOC(=O)c1ccc(NC(=O)c2sc(NC(=O)c3ccc(OC)cc3)c(C(=O)OCC)c2C)cc1	none
COC(=O)c1ccc(Cn2c([N+](=O)[O-])cnc2C)cc1	MITF inh 78 | MITF confirm inactive | AlphaScreen intf2 inactive
COC(=O)c1ccc2c(=O)n(CCc3ccc(OC)c(OC)c3)c(SCc3cc(=O)n4ccccc4n3)nc2c1	none
N#Cc1ccccc1S(=O)(=O)N1CCN(CC(O)c2ccccc2)CC1 (stereo unspecified)	MITF inh 58.3 | MITF confirm inactive | AlphaScreen intf2 inactive
COC(=O)C1(Cc2ccccc2)NC(c2cccs2)C2C(=O)N(c3ccccc3)C(=O)C21 (stereo unspecified)	none
Cn1c(NN)nc2sc3c(c2c1=O)CCC(C(C)(C)C)C3 (stereo unspecified)	none
COC(=O)c1c(NC(=O)c2ccc([N+](=O)[O-])o2)sc(Cc2ccc3c(c2)OCO3)c1C	MITF inh 54.8 | MITF confirm 46.7 | AlphaScreen DR inactive | AlphaScreen intf2 inactive
Cc1cc(C)c(S(=O)(=O)N(CC(=O)NCc2cccnc2)C2CCCCC2)c(C)c1	none
COc1cc2c(cc1NC(=O)C/C(C)=N/NC(=O)c1cccnc1)oc1ccccc12	none
O=C(CN1N=C(c2ccc(Cl)cc2)CCC1=O)NCCCN1CCCCC1	none
Cc1ccc(N(CC(=O)NC(C(C)C)C(C)C)S(C)(=O)=O)cc1C	MITF inh 68 | MITF confirm inactive | AlphaScreen intf2 inactive
O=C(C1CCC1)N1CCC(Cn2cnc3ccccc32)CC1	MITF inh 52 | MITF confirm inactive | AlphaScreen intf2 inactive
Cc1cc(C(C)(C)C)ccc1OCCOCCN(C)C	MITF inh 72.3 | MITF confirm inactive | AlphaScreen intf2 inactive
CCOC(=O)N1CCN(C(=O)c2ccc(N3CCC(NC(C)(C)C)CC3)cc2)CC1	none
N#C/C(=C/c1ccc(I)o1)c1ccc(C#N)cc1	none
Cc1noc(C)c1C(=O)N1CCC(C2(C)NC(=O)N(Cc3ccc(F)cc3)C2=O)CC1 (stereo unspecified)	none
Cn1nccc1-c1ccc2cnc(Nc3ccc(-n4cnc(N5CCOCC5)n4)cc3)nc2c1	none
CCCN1CCCc2cc(CCNS(C)(=O)=O)ccc21	MITF inh 50.6 | MITF confirm inactive | AlphaScreen intf2 inactive
